From the supplement of paper PMC6089552
Hit rate of the full screen: of about 3,200 compounds, about 300 (9.4%) showed activity. Shown is part of a subset that was picked to be rich in actives.

Test system: A673/TR/shEF
Experiment: cell viability (LOESS-normalised, relative to median of negative controls) (log2 ratio); higher = more viable cells (less compound effect), active = hit call of the paper (over 3 MAD below the median)
Conditions: treatment time: 72 h
In short: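 A673/TR/shEF Ewing sarcoma cells were plated at 1,500 per well in 384-well plates and cultured with or without doxycycline, added 24 h before compounds, to induce EWS-FLI1 shRNA knockdown. Library compounds at two or more concentrations, alongside DMSO controls, were applied for three days. Cell viability was measured by CellTiter-Glo luminescence on an Envision reader. Readings were LOESS-corrected per plate, divided by the median of negative controls and log2-transformed, and hits were wells lying at least three median absolute deviations from the median of all screened wells.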

[1] = 0.25 µM, library screen: screen1, EWS-FLI1 expression: high (no doxycycline)
[2] = 0.25 µM, library screen: screen1, EWS-FLI1 expression: low (doxycycline-induced shRNA knockdown)
[3] = 2.5 µM, library screen: screen1, EWS-FLI1 expression: high (no doxycycline)
[4] = 2.5 µM, library screen: screen1, EWS-FLI1 expression: low (doxycycline-induced shRNA knockdown)
[5] = 0.25 µM, library screen: screen2, EWS-FLI1 expression: high (no doxycycline)
[6] = 0.25 µM, library screen: screen2, EWS-FLI1 expression: low (doxycycline-induced shRNA knockdown)
[7] = 2.5 µM, library screen: screen2, EWS-FLI1 expression: high (no doxycycline)
[8] = 2.5 µM, library screen: screen2, EWS-FLI1 expression: low (doxycycline-induced shRNA knockdown)
[9] = 0.103 µM, library screen: screen3, EWS-FLI1 expression: high (no doxycycline)
[10] = 0.103 µM, library screen: screen3, EWS-FLI1 expression: low (doxycycline-induced shRNA knockdown)
[11] = 0.308 µM, library screen: screen3, EWS-FLI1 expression: high (no doxycycline)
[12] = 0.308 µM, library screen: screen3, EWS-FLI1 expression: low (doxycycline-induced shRNA knockdown)
[13] = 0.926 µM, library screen: screen3, EWS-FLI1 expression: high (no doxycycline)
[14] = 0.926 µM, library screen: screen3, EWS-FLI1 expression: low (doxycycline-induced shRNA knockdown)
[15] = 2.8 µM, library screen: screen3, EWS-FLI1 expression: high (no doxycycline)
[16] = 2.8 µM, library screen: screen3, EWS-FLI1 expression: low (doxycycline-induced shRNA knockdown)
[17] = 8.3 µM, library screen: screen3, EWS-FLI1 expression: high (no doxycycline)
[18] = 8.3 µM, library screen: screen3, EWS-FLI1 expression: low (doxycycline-induced shRNA knockdown)
[19] = 25 µM, library screen: screen3, EWS-FLI1 expression: high (no doxycycline)
[20] = 25 µM, library screen: screen3, EWS-FLI1 expression: low (doxycycline-induced shRNA knockdown)
[21] = 0.025 µM, library screen: screen2, EWS-FLI1 expression: high (no doxycycline)
[22] = 0.025 µM, library screen: screen2, EWS-FLI1 expression: low (doxycycline-induced shRNA knockdown)
[23] = 25 µM, library screen: screen2, EWS-FLI1 expression: high (no doxycycline)
[24] = 25 µM, library screen: screen2, EWS-FLI1 expression: low (doxycycline-induced shRNA knockdown)

Measured: cell viability (log2)

CC1OC(OC2C(O)COC(OC3C(C)OC(OC4C(OC(=O)C56CCC(C)(C)CC5C5=CCC7C8(C)CCC(OC9OC(CO)C(O)C(O)C9O)C(C)(C)C8CCC7(C)C5(C)CC6O)OCC(O)C4O)C(O)C3O)C2O)C(O)C(O)C1O (stereo not drawn)
inactive: [1] 0.0486 | [2] 0.0258 | [3] 0.0372 | [4] 0.223

COC(=O)c1c(C)c2c(c(C)c1OC)OC(=O)c1c(C)c(Cl)c(OC)c(Cl)c1O2
inactive: [1] 0.0616 | [2] 0.043 | [3] 0.0828 | [4] 0.0347

O=c1[nH]c(=O)n([C@H]2C[C@H](O)[C@@H](CO)O2)cc1/C=C/Br
inactive: [5] 0.184 | [6] 0.138 | [7] 0.072 | [8] 0.108

CCCCCOC(=O)Nc1nc(=O)n([C@@H]2O[C@H](C)[C@@H](O)[C@H]2O)cc1F
inactive: [9] 0.057 | [10] 0.111 | [11] 0.147 | [12] 0.143 | [13] 0.154 | [14] 0.121 | [15] 0.179 | [16] 0.14 | [17] 0.166 | [18] 0.0924 | [19] 0.195 | [20] 0.124

Cc1cn([C@H]2C[C@H](N=[N+]=[N-])[C@@H](CO)O2)c(=O)[nH]c1=O
inactive: [21] 0.0606 | [22] 0.0603 | [2] -0.108 | [5] 0.183 | [6] 0.0909 | [7] 0.12 | [8] 0.103 | [23] 0.0992 | [24] 0.0558
active: [1] -0.142 | [3] -1.07 | [4] -0.798

CCc1cn([C@H]2C[C@H](O)[C@@H](CO)O2)c(=O)[nH]c1=O
inactive: [21] 0.0952 | [22] 0.0914 | [1] 0.152 | [2] 0.0662 | [5] 0.0236 | [6] 0.0662 | [3] 0.079 | [4] 0.152 | [7] 0.176 | [8] 0.0177 | [23] -0.0289 | [24] 0.0946

Cc1cn([C@@H]2C[C@@H](O)[C@H](CO)O2)c(=O)[nH]c1=O
inactive: [9] 0.207 | [10] 0.0457 | [11] 0.0611 | [12] 0.118 | [13] 0.128 | [14] 0.0817 | [15] 0.203 | [16] 0.115 | [17] 0.177 | [18] 0.101 | [19] 0.139 | [20] 0.167

O=c1[nH]c(=O)n([C@H]2C[C@H](O)[C@@H](CO)O2)cc1C(F)(F)F
inactive: [9] 0.105 | [10] 0.105 | [1] -0.0346 | [2] 0.0988 | [11] 0.134 | [12] 0.147 | [13] 0.108 | [14] 0.0588 | [3] 0.0509 | [4] 0.029 | [15] 0.0746 | [16] 0.0921 | [17] 0.0584 | [18] 0.048 | [20] 0.124
active: [19] -0.362

O=c1[nH]c(=O)n([C@H]2C[C@H](O)[C@@H](CO)O2)cc1F
inactive: [21] 0.0911 | [22] 0.0185 | [9] 0.0528 | [10] 0.0374 | [2] 0.23 | [6] 0.103 | [12] 0.079 | [14] 0.0595 | [4] 0.156 | [8] 0.138 | [16] 0.0813 | [18] 0.0595 | [24] -0.0409 | [20] 0.0541
active: [1] -1.07 | [5] -0.231 | [11] -0.266 | [13] -0.534 | [3] -1.48 | [7] -0.805 | [15] -0.621 | [17] -0.85 | [23] -0.944 | [19] -1.03

Cc1cn([C@H]2C=C[C@@H](CO)O2)c(=O)[nH]c1=O
inactive: [9] -0.00295 | [10] 0.0515 | [5] 0.197 | [6] 0.032 | [11] -0.0178 | [12] 0.0223 | [13] 0.0714 | [14] 0.0163 | [7] 0.101 | [8] 0.0899 | [15] 0.0507 | [16] 0.0197 | [17] 0.102 | [18] 0.0821 | [19] 0.0208 | [20] 0.0668

C[C@H]1O[C@@H](n2cc(F)c(=O)[nH]c2=O)[C@H](O)[C@@H]1O
active: [1] -0.21 | [3] -1.24 | [7] -0.257 | [23] -2.97 | [24] -0.654
inactive: [21] 0.0333 | [22] 0.0231 | [2] 0.08 | [5] -0.00269 | [6] 0.0834 | [4] -0.0424 | [8] 0.0331

O=c1[nH]c(=O)n([C@H]2C[C@H](O)[C@@H](CO)O2)cc1Br
inactive: [5] 0.238 | [6] 0.0517 | [7] 0.037 | [8] 0.0646

O=C(O)c1cc(=O)c(O)c2c(O)c(O)ccc2c1
inactive: [1] 0.0685 | [2] 0.0312 | [3] 0.157 | [4] 0.0783

Fc1cccc(CN2CCN(Cc3ccco3)CC2)c1
inactive: [1] 0.0188 | [2] 0.159 | [3] 0.104 | [4] 0.135

C=CCCCCCCCCCCCC=CC(O)COC(C)=O (stereo not drawn)
inactive: [1] -0.0116 | [2] 0.0382 | [3] 0.137 | [4] 0.0541

CC12CCC(=O)C=C1CCC1C2C(O)CC2(C)C1CCC2(O)C(=O)COC(=O)CCC(=O)O (stereo not drawn)
inactive: [5] 0.252 | [6] 0.0354 | [7] 0.189 | [8] 0.145

CCSCCOC(=O)C1=C(C)NC2=C(C(=O)CC(C)(C)C2)C1c1coc2ccccc2c1=O (stereo not drawn)
inactive: [1] 0.0909 | [2] 0.0763 | [3] 0.107 | [4] 0.00786

CCOc1ccc2nc(SC)nc(C)c2c1
inactive: [1] 0.0636 | [2] 0.0768 | [3] 0.137 | [4] -0.103

CC1CC2C3CCC4=CC(=O)C=CC4(C)C3C(=O)CC2(C)[C@@]1(O)C(=O)CO (stereo partly drawn)
inactive: [9] 0.145 | [10] -0.00246 | [11] 0.132 | [12] 0.12 | [13] 0.101 | [14] 0.0958 | [15] 0.116 | [16] 0.077 | [17] 0.0168 | [18] 0.08 | [19] 0.0762 | [20] 0.0993

COc1ccc(CN2CCN(Cc3ccccc3Br)CC2)cc1OC
inactive: [1] 0.0838 | [2] 0.133 | [3] 0.0605 | [4] 0.115

Cc1cc(O)c2c(c1)Cc1cccc(O)c1C2=O
inactive: [1] 0.119 | [2] 0.00964 | [3] 0.16 | [4] 0.111

O=C1CSC(=O)N1CCN1C(=O)SC(=Cc2ccc(O)cc2)C1=O
inactive: [1] 0.0789 | [2] 0.0957 | [3] 0.0804 | [4] -0.00491

O=C(Oc1cc(O)cc2c1CC(OC(=O)c1cc(O)c(O)c(O)c1)C(c1ccc(O)c(O)c1)O2)c1cc(O)c(O)c(O)c1 (stereo not drawn)
inactive: [1] 0.117 | [2] -0.00743 | [3] 0.128 | [4] -0.0369

CCCCCCCCCCCCCCCCCC(=O)NCC(COP(=O)([O-])OCC[N+](C)(C)C)OCC (stereo not drawn)
inactive: [5] 0.252 | [6] 0.0979 | [7] 0.243 | [8] 0.0461

CC(CN1c2ccccc2Sc2cccnc21)N(C)C (stereo not drawn)
inactive: [1] 0.132 | [2] 0.0453 | [3] 0.0549 | [4] 0.034

C#Cc1cccc(Nc2ncnc3cc(OCCOC)c(OCCOC)cc23)c1
inactive: [9] 0.107 | [10] 0.0915 | [11] 0.189 | [12] 0.0523 | [13] 0.0696 | [14] 0.0933 | [15] 0.0439 | [16] 0.0596 | [17] 0.105 | [18] 0.0233 | [19] -0.0778 | [20] -0.0451

COc1cc2ncnc(Nc3ccc(O)cc3)c2cc1OC
inactive: [5] 0.241 | [6] 0.0114 | [7] 0.112 | [8] 0.0956

CN(C)c1cc2c(Nc3ccc4c(cnn4Cc4ccccc4)c3)ncnc2cn1
inactive: [5] 0.124 | [6] 0.0545 | [7] 0.147 | [8] 0.0613

C#Cc1cccc(Nc2ncnc3cc(OC)c(OCCCCCCC(=O)NO)cc23)c1
active: [13] -0.53 | [14] -0.197 | [15] -1.73 | [16] -0.607 | [17] -2.92 | [18] -0.618 | [19] -3.65 | [20] -1.64
inactive: [9] -0.0787 | [10] -0.0134 | [11] -0.0791 | [12] -0.0194

COCC(=O)NC/C=C/c1ccc2ncnc(Nc3ccc(Oc4ccc(C)nc4)c(C)c3)c2c1
inactive: [9] 0.0492 | [10] 0.0262 | [11] -0.0204 | [12] 0.0495 | [13] -0.0118 | [14] 0.013 | [15] -0.0655 | [16] -0.0248 | [17] -0.00849 | [18] 0.0384 | [19] -0.127 | [20] -0.105

COc1cc2ncnc(Nc3cccc(Cl)c3)c2cc1OC
active: [3] -0.137 | 25 µM, library screen: screen1, EWS-FLI1 expression: high (no doxycycline) -0.119
0.289: [1]
inactive: 0.025 µM, library screen: screen1, EWS-FLI1 expression: high (no doxycycline) 0.237 | 0.025 µM, library screen: screen1, EWS-FLI1 expression: low (doxycycline-induced shRNA knockdown) 0.01 | [2] 0.0337 | [5] 0.134 | [6] 0.0168 | [4] 0.122 | [7] 0.175 | [8] 0.00846
0.297: 25 µM, library screen: screen1, EWS-FLI1 expression: low (doxycycline-induced shRNA knockdown)
